# Bioassay records as filed in PubChem BioAssay.
# ANO1 block = blocks the mouse calcium-activated chloride channel TMEM16A. HEK293 TMEM16A/YFP iodide influx fluorescence, ionomycin. normalized B-score (activity score, 25-100; higher = stronger inhibition) at 10 µM. Q8BHY3. 310,000 compounds, 1.2% hits;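 active means ratio plate-corrected score three or more library SD toward inhibition, starting fluorescence score within five deviations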;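 further: score derived from kinetic fluorescence span divided by baseline fluorescence per well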
# Target sequence (Q8BHY3 whole entry, looked up): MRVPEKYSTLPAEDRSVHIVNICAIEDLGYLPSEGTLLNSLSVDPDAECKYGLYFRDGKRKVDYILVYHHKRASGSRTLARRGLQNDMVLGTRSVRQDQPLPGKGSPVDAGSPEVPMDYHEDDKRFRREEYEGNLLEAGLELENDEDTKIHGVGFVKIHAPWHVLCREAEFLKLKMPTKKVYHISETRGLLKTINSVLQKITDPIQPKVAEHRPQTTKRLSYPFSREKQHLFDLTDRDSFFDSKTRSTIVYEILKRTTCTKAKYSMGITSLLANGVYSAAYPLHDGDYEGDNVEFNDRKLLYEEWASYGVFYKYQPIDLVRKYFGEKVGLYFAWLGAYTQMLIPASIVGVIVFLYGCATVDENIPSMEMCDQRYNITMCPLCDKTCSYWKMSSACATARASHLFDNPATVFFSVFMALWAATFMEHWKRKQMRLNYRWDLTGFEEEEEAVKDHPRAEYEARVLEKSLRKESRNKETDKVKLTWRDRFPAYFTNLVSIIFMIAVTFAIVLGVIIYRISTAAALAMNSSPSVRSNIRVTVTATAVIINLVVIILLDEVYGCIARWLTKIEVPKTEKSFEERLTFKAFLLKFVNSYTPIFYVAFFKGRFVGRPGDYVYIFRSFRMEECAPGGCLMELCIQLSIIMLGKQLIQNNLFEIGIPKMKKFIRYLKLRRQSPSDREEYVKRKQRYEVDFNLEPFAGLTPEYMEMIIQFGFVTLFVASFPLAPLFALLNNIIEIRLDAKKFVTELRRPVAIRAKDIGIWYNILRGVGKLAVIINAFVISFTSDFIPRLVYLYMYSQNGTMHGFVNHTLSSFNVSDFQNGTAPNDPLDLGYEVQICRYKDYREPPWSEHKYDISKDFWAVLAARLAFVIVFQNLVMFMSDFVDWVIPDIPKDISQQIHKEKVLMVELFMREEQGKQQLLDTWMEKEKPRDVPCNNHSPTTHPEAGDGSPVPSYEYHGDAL
# PP1 inh = PP1-alpha (human) inhibition in PP5 counter-screen | 320,000 compounds, 0.9% hits | inhibition, % at 6.7 µM | purified PP1alpha, OMFP fluorescence | P62136;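 active means inhibition above the mean inhibition of all tested compounds plus 3 SD, computed separately for each screening campaign, cut at about 15% in these data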
# DNA FID counter = fluorescent intercalator displacement, NS3 helicase counter-screen; DNA fluorescent intercalator displacement, fluorescence; inhibition, % at 7.9 µM; 290,000 compounds, 0.17% hits; AID 1845; in the data active means inhibition above about 37%;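 further: 0% = vehicle and 100% = reference compound; higher means more ethidium bromide displaced from hairpin DNA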
# PREPL inhibitor = human PREPL enzyme inhibition; 320,000 compounds, 0.68% hits; Q4J6C6; inhibition, % at 5.96 µM; recombinant PREPL, fluorescence polarization activity-based probe; AID 2751;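 further: 0% = enzyme with DMSO and 100% = wells lacking enzyme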
# ANO1 activ = activates or potentiates the mouse TMEM16A chloride channel | Q8BHY3 | HEK293 TMEM16A/YFP-H148Q/I152L, iodide quench fluorescence; stronger effect = lower value | B-score at 10 µM | 340,000 compounds, 0.3% hits | AID 623877;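 active means fluorescence-ratio B-score plate-corrected deviation score at least 3 library SD below zero, with starting fluorescence score within 5 deviations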;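 further: channel opened by trigger with iodide after compound preincubation; score built on the fluorescence ratio of max minus min over baseline; more negative score means more quench and so TMEM16A activation or potentiation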
# PP5 primary = inhibitors of human protein phosphatase 5 (PP5); P53041; purified PP5c, OMFP substrate fluorescence; inhibition, % at 6.7 µM; 320,000 compounds, 0.18% hits; AID 1987;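 active means inhibition above the campaign's mean inhibition across all tested compounds plus 3 SD, cut at about 9.5% in these data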;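 further: 0% = DMSO only and 100% = 100 µM cantharidin control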
# PREPL confirm = confirmation of human PREPL enzyme inhibitors; shares compounds with PREPL inhibitor; recombinant PREPL, fluorescence polarization activity probe; inhibition, % at 5.96 µM; 2,000 compounds, 67% hits; AID 2803;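 further: 0% = protein with DMSO and 100% = wells lacking protein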
# * hit, by the source's call; i = inactive; / = no result shown. Compounds with a hit are over-represented: about 2.7% of the library has one in this group of screens. Unless noted, no stated cut-off is given here; in the data, active means inhibition above about 43%; inactive means the rest.
SMILES,ANO1 block,PP1 inh,DNA FID counter,PREPL inhibitor,ANO1 activ,PP5 primary,PREPL confirm
CNC(=O)c1cc(-c2ccc(Cl)cc2)n(-c2ccccc2)n1,i,-1.8,-25.3,-21.6,i,2.9,/
Cc1cccc(OCC(=O)NC(=S)NNC(=O)c2ccncc2)c1,i,-4.0,5.1,-1.6,i,4.1,/
CC(C)(C)c1cc[n+](C2=C([O-])c3ccccc3C(=O)/C2=N\S(=O)(=O)c2cccs2)cc1,i,-2.1,3.6,9.6,i,0.3,/
Cn1c(=O)cc2c3c(c(N4CCCCC4)ccc31)C(=O)c1ccccc1-2,i,0.8,8.3,54.9*,i,-2.2,57.4*
Nc1ccccc1N=Nc1ccccc1N,i,9.2,-2.0,49.9*,i,0.6,43.2*
Cc1ccccc1-n1c(SCC(=O)N2CCN(c3ccccn3)CC2)nnc1N1CCOCC1,/,-2.1,/,14.1,i,2.4,/
CCOc1ccc(C=NNc2ccc(S(=O)(=O)Nc3ccccc3C(=O)O)cc2[N+](=O)[O-])cc1,/,/,/,65.1*,i,/,69.2*
CCn1c(C)nc2cc(C(=O)N/N=C/c3cccc(O)c3O)ccc21,i,7.1,-13.3,44.6*,i,1.6,39.3
O=C1Nc2ccccc2/C1=N\N=C\c1ccc(O)c(O)c1,i,2.1,-2.3,2.0,i,-0.6,/
CC(CO)Nc1nc(SCc2ccccc2)nc2sc3c(c12)CCC3 (stereo not drawn),i,1.4,-13.3,43.7*,i,3.6,41.4
COc1cc(C=O)ccc1Oc1nc(Nc2ccc(F)cc2F)nc(N2CCOCC2)n1,i,-1.0,-16.5,10.4,i,3.1,/
NCCSc1c(-c2ccccc2)[nH]c2ccccc12,i,1.4,5.4,35.1,i,5.4,/
CCOc1ccc(-c2nc(CSCC(=O)NC3CC3)c(C)o2)cc1,i,-5.4,-33.8,-0.8,i,-4.4,/
Cc1ccc(/C=N/NC(=O)c2nnn(-c3nonc3N)c2CNc2ccccc2)cc1,i,-0.6,-17.1,0.7,i,1.0,/
Cc1cc(C)cc(N(CCC#N)C(=O)COC(=O)CNC(=O)c2sc3ccccc3c2Cl)c1,i,0.8,/,43.2*,i,0.1,40.5
COc1ccc2[nH]c3c(N4CCc5ccccc5C4)ncnc3c2c1,i,0.2,8.4,60.1*,i,3.0,56.3*
O=C(O)c1ccc(NC2=C(N3CCOCC3)C(=O)c3ccccc3C2=O)cc1,i,-1.0,-0.3,6.0,i,7.6,/
N#Cc1cc([N+](=O)[O-])ccc1N1CCN(c2ccccc2O)CC1,i,-4.2,1.4,52.6*,i,1.8,47.8*
COc1ccccc1NC(=O)Cc1ccsc1,i,-6.2,-5.6,4.2,i,0.4,/
CN1CCN(CCCNC(=O)c2ccc3c(c2)N(Cc2ccc(F)cc2)CCS3)CC1,i,1.4,26.7,44.2*,i,-2.1,35.9
Nc1c(C(=O)O)ccc2c1C(=O)c1ccccc1C2=O,i,1.0,-7.9,-5.7,i,1.0,/
O=C(O)c1ccc(Cl)c(NC(=O)C2CCCN2S(=O)(=O)c2cccc3nsnc23)c1 (stereo not drawn),i,1.0,-20.8,68.6*,i,4.9,0.3
CCN1CCN(c2cc(C)c3cc(NC(=O)c4ccc5c(c4)OCO5)ccc3n2)CC1,i,1.5,22.0,44.0*,i,-0.6,19.5
COc1ccc(C(=O)NNC2=C(C(=O)C(F)(F)F)CCC2)cc1,i,-1.1,-14.8,1.2,i,1.5,/
O=C(NN=Cc1ccc(O)cc1)C(=O)NN=Cc1ccc(O)cc1,/,/,/,/,i,/,/
SMILES,ANO1 block,PP1 inh,DNA FID counter,PREPL inhibitor,ANO1 activ,PP5 primary,PREPL confirm
CCOc1ncccc1C(=O)Nc1ccc2c(c1)OCCCO2,/,/,/,/,i,/,/
c1cc2c(cc1CNc1ccc(N3CCOCC3)cc1)OCO2,/,/,/,57.5*,i,/,34.4
COc1ccc(C2c3ccc4ccccc4c3Oc3ncn(CCCN(C)C)c(=N)c32)cc1 (stereo not drawn),i,0.7,18.8,44.7*,i,2.5,42.1
CCSC1=N/C(=C\C=C2/Oc3ccccc3N2CC)C(=O)S1,i,-3.1,-3.8,19.1,i,1.1,/
C#CCOCCOCCOCCNc1nc(N2CCN(C(=O)CCCCCCCCCCNC(=O)[C@@H](CCC(=O)O)n3cc(CCCCCN)nn3)CC2)nc(N2CCN(C(=O)CCCCCCCCCCNC(=O)[C@H](CO)n3cc(CCCCCN)nn3)CC2)n1,i,15.3*,/,45.7*,i,1.7,30.7
CN(CC(=O)N1CCN(Cc2ccccc2)CC1)C(=O)Cc1ccc(Cl)c(Cl)c1,/,/,/,45.7*,i,/,42.9
COc1cccc(-c2ccc(SCC(=O)NC3CCCCC3)nn2)c1,i,-1.9,-37.2,43.7*,i,3.1,42.8
O=[N+]([O-])c1ccc(CN2CCSCC2)cc1,i,0.3,7.0,6.1,i,2.8,/
O=C(CNC(=O)c1ccc(Cl)cc1)OCC(=O)c1ccccc1,i,-0.5,-13.5,-4.7,i,2.0,/
O=c1c(-c2c(O)cc(O)c3c2O[C@H](c2ccc(O)cc2)CC3)c(-c2ccc(O)cc2)oc2cc(O)cc(O)c12,/,/,/,33.6,i,/,/
COc1ccccc1NC(=O)CSc1nc(=O)n(CCN2CCOCC2)c2c1CCC2,i,-3.6,/,5.1,i,-1.8,/
CCc1noc(C)c1C(=O)Nc1nc(-c2ccccc2)c(C(C)=O)s1,/,-3.7,/,80.3*,i,-1.3,4.4
CCCCCc1cc(=O)oc2c(C(CCN3CCCC3)c3ccc(N(C)C)cc3)c(OC)cc(OC)c12 (stereo not drawn),i,4.6,/,50.4*,i,-0.1,48.6*
Nc1cc(C(=O)O)c(N)c2c1C(=O)c1ccccc1C2=O,i,5.3,-2.6,84.3*,i,2.9,71.6*
O=C(c1ccccc1)c1nn(-c2ccccc2)c2nnc(Cc3ccccc3)c(=O)n12,i,11.8,-16.4,3.6,i,1.8,/
COc1ccc(C2=NOC(C(=O)Nc3ccc4c(c3)OCCO4)C2)c(OC)c1 (stereo not drawn),i,-0.8,-22.3,-5.6,i,-7.3,/
COc1ccccc1CNS(=O)(=O)c1ccc2c(c1)CC(C)N2C(=O)C1CC1 (stereo not drawn),i,0.5,-44.7,-3.2,i,1.6,/
COc1ccc(NC(=O)CSc2nnnn2C2CCCCC2)cc1,i,2.7,-24.4,-1.3,i,1.0,/
